Test results reported in PubChem BioAssay (EPA / NIEHS).
“And” between values parts separate entries of the source, which are not always exact repeats. Equal values may be shown once. The source made the active and inactive calls. The calls were made as follows: active = hit-call score of the fitted dose curve at least 0.9, where 1 is the maximum; inactive = score below 0.9.

Key:
[1] = read-out: Thrombomodulin, THBD (gene 7056); assay: BSK_CASM3C_Thrombomodulin: BioMAP Diversity Plus: CASM3C Assay for Thrombomodulin Biomarker Activity (AID 2283051); conditions: primary human coronary artery smooth muscle cells; actives raise or lower the signal;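 also: thrombomodulin protein level measured by ELISA 24 h after dosing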
[2] = read-out: Tissue Factor, F3 (gene 2152); assay: BSK_CASM3C_TissueFactor: BioMAP Diversity Plus: CASM3C Assay for Tissue Factor Biomarker Activity (AID 2283052); conditions: primary human coronary artery smooth muscle cells; actives raise or lower the signal;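 also: cell surface tissue factor protein level read by ELISA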
[3] = read-out: Urokinase-type plasminogen activator receptor (uPAR), PLAUR (gene 5329); assay: BSK_CASM3C_uPAR: BioMAP Diversity Plus: CASM3C Assay for Urokinase-type plasminogen activator receptor (uPAR) Biomarker Activity (AID 2283054); conditions: primary human coronary artery smooth muscle cells; actives raise or lower the signal;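 also: cell-surface uPAR protein level quantified by ELISA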
[4] = read-out: Vascular cell adhesion molecule 1 (VCAM1), VCAM1 (gene 7412); assay: BSK_CASM3C_VCAM1: BioMAP Diversity Plus: CASM3C Assay for Vascular cell adhesion molecule 1 (VCAM1) Biomarker Activity (AID 2283055); conditions: primary human coronary artery smooth muscle cells; actives raise or lower the signal;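 also: VCAM-1 protein level quantified by ELISA on the cells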
[5] = read-out: Collagen III, COL3A1 (gene 1281); assay: BSK_hDFCGF_CollagenIII: BioMAP Diversity Plus: hDFCGF Assay for Collagen III Biomarker Activity (AID 2283056); conditions: primary human foreskin fibroblasts; actives raise or lower the signal
Procedure, shortened: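 Human foreskin primary fibroblasts were exposed to test chemicals for 24 h, after which collagen III was quantified by ELISA. Activity was fitted bidirectionally against DMSO as negative control and baseline.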

[6] = read-out: Epidermal growth factor receptor (EGFR), EGFR (gene 1956); assay: BSK_hDFCGF_EGFR: BioMAP Diversity Plus: hDFCGF Assay for Epidermal growth factor receptor (EGFR) Biomarker Activity (AID 2283057); conditions: primary human foreskin fibroblasts; actives raise or lower the signal
Procedure, shortened: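 EGFR levels by ELISA in human dermal fibroblast cultures, 24 h post-treatment, fitted bidirectionally versus DMSO. Parallel wells stained with sulforhodamine B to detect overt cytotoxicity.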

[7] = read-out: Interleukin-8 (IL8), CXCL8 (gene 3576); assay: BSK_hDFCGF_IL8: BioMAP Diversity Plus: hDFCGF Assay for Interleukin-8 (IL8) Biomarker Activity (AID 2283058); conditions: primary human foreskin fibroblasts; actives raise or lower the signal
Procedure, shortened: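 hDFCGF human dermal fibroblasts; 24 h chemical exposure; IL-8 by ELISA; bidirectional curve fit vs DMSO baseline; gain or loss of signal scored.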

[8] = BSK_hDFCGF_Proliferation: Cell Proliferation Assessment in the BioMAP Diversity Plus: hDFCGF Assay (AID 2283059); conditions: primary human foreskin fibroblasts;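 also: curves fitted for both rise and fall of signal versus DMSO baseline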
Procedure, shortened: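 This proliferation readout used SRB total-protein staining of human foreskin fibroblasts […], normalized to DMSO with bidirectional curve fitting.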

[9] = read-out: Macrophage colony-stimulating factor (MCSF), CSF1 (gene 1435); assay: BSK_hDFCGF_MCSF: BioMAP Diversity Plus: hDFCGF Assay for Macrophage colony-stimulating factor (MCSF) Biomarker Activity (AID 2283060); conditions: primary human foreskin fibroblasts; actives raise or lower the signal
Procedure, shortened: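 Human foreskin primary fibroblasts were treated with test chemical for 24 h, and M-CSF was then measured by ELISA. Data were fitted bidirectionally against DMSO as the negative control and activity baseline.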

[10] = BSK_hDFCGF_SRB: Viability Assessment in the BioMAP Diversity Plus: hDFCGF Assay (AID 2283061); conditions: primary human foreskin fibroblasts;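 also: cells exposed to compound for 24 h before the read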
Procedure, shortened: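 Human foreskin primary fibroblasts were treated with compound and assessed 24 h after dosing. Total protein was measured by sulforhodamine B staining (0.1% SRB after 10% TCA fixation, 560 nm read) as a cytotoxicity marker, with bidirectional fitting against DMSO baseline.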

[11] = read-out: TIMP metallopeptidase inhibitor 1 (TIMP1), TIMP1 (gene 7076); assay: BSK_hDFCGF_TIMP1: BioMAP Diversity Plus: hDFCGF Assay for TIMP metallopeptidase inhibitor 1 (TIMP1) Biomarker Activity (AID 2283062); conditions: primary human foreskin fibroblasts; actives raise or lower the signal
Procedure, shortened: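 Primary human foreskin fibroblasts in the hDFCGF system were dosed with compound for 24 h, then TIMP-1 was measured by ELISA. Activity was fitted bidirectionally relative to DMSO control; parallel SRB staining assessed cytotoxicity.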

[12] = read-out: Monokine induced gamma interferon (MIG), CXCL9 (gene 4283); assay: BSK_hDFCGF_MIG: BioMAP Diversity Plus: hDFCGF Assay for Monokine induced gamma interferon (MIG) Biomarker Activity (AID 2283063); conditions: primary human foreskin fibroblasts; actives raise or lower the signal
Procedure, shortened: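 ELISA read-out of MIG from primary human dermal fibroblasts 24 h post-dosing. Gain or loss of signal fitted bidirectionally, DMSO as baseline.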

[13] = read-out: Matrix Metallopeptidase 1 (MMP1), MMP1 (gene 4312); assay: BSK_hDFCGF_MMP1: BioMAP Diversity Plus: hDFCGF Assay for Matrix Metallopeptidase 1 (MMP1) Biomarker Activity (AID 2283064); conditions: primary human foreskin fibroblasts; actives raise or lower the signal
Procedure, shortened: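 Human foreskin fibroblasts exposed to chemical for 24 h; MMP1 detected by ELISA, with DMSO as baseline for bidirectional fitting.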

[14] = read-out: Vascular cell adhesion molecule 1 (VCAM1), VCAM1 (gene 7412); assay: BSK_hDFCGF_VCAM1: BioMAP Diversity Plus: hDFCGF Assay for Vascular cell adhesion molecule 1 (VCAM1) Biomarker Activity (AID 2283065); conditions: primary human foreskin fibroblasts; actives raise or lower the signal;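 as to AC50: VCAM-1 protein level quantified by ELISA after 24 h chemical exposure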
Procedure, shortened: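 Primary human foreskin fibroblasts (hDFCGF system) were dosed with chemical and VCAM-1 was measured by ELISA 24 h later. Bidirectional curve fitting used DMSO as negative control and activity baseline.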

[15] = read-out: Plasminogen activator inhibitor-1 (PAI1), SERPINE1 (gene 5054); assay: BSK_hDFCGF_PAI1: BioMAP Diversity Plus: hDFCGF Assay for Plasminogen activator inhibitor-1 (PAI1) Biomarker Activity (AID 2283066); conditions: primary human foreskin fibroblasts; actives raise or lower the signal
Procedure, shortened: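 PAI-1 levels in human dermal foreskin fibroblasts were quantified by ELISA 24 h after dosing, with gain or loss analysed against DMSO. Overt cytotoxicity was checked by sulforhodamine B total-protein staining in parallel cultures.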

[16] = read-out: Intercellular Adhesion Molecule 1 (ICAM1), ICAM1 (gene 3383); assay: BSK_KF3CT_ICAM1: BioMAP Diversity Plus: KF3CT Assay for Intercellular Adhesion Molecule 1 (ICAM1) Biomarker Activity (AID 2283067); conditions: primary human keratinocytes with fibroblasts; actives raise or lower the signal
Procedure, shortened: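 Human keratinocyte plus foreskin fibroblast primary co-culture was exposed to chemical for 24 h. ICAM-1 was then quantified by ELISA, and the data were fit bidirectionally against DMSO as the negative control and baseline.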

[17] = read-out: Interferon-gamma inducible Protein 10 (IP10), CXCL10 (gene 3627); assay: BSK_KF3CT_IP10: BioMAP Diversity Plus: KF3CT Assay for Interferon-gamma inducible Protein 10 (IP10) Biomarker Activity (AID 2283068); conditions: primary human keratinocytes with fibroblasts; actives raise or lower the signal
Procedure, shortened: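 Signal is secreted/surface IP-10 by ELISA in a human primary skin co-culture of keratinocytes and foreskin fibroblasts, taken 24 h post-dosing; DMSO served as negative control.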

[18] = BSK_KF3CT_SRB: Viability Assessment in the BioMAP Diversity Plus: KF3CT Assay (AID 2283069); conditions: primary human keratinocytes with fibroblasts;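 also: fitted for both signal gain and loss against DMSO baseline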
Procedure, shortened: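 Overt cytotoxicity is assessed as total protein by sulforhodamine B staining in parallel human skin co-cultures at 24 h after dosing. DMSO serves as negative control and baseline.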

[19] = read-out: Interleukin-1 alpha (IL1a), IL1A (gene 3552); assay: BSK_KF3CT_IL1a: BioMAP Diversity Plus: KF3CT Assay for Interleukin-1 alpha (IL1a) Biomarker Activity (AID 2283070); conditions: primary human keratinocytes with fibroblasts; actives raise or lower the signal
Procedure, shortened: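 Readout is IL-1a level by ELISA, compared bidirectionally with DMSO as baseline. Cells: human keratinocytes co-cultured with foreskin fibroblasts, harvested 24 h post-dose.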

Measured: AC50

NCC(F)(F)C(F)(F)C(F)(F)C(F)(F)C(F)(F)C(F)(F)C(F)(F)C(F)(F)F
inactive: [1] | [2] | [3] | [4] | [5] | [6] | [7] | [8] | [9] | [10] | [11] | [12] | [13] | [14] | [15] | [16] | [17] | [18] | [19]

CCN(CC)c1ccc(C=O)c(O)c1
active: [8] 30.4 µM
inactive: [1] | [2] | [3] | [4] | [5] | [6] | [9] | [10] | [11] | [12] | [13] | [14] | [15] | [16] | [17] | [18] | [19]

CNS(=O)(=O)C(F)(F)C(F)(F)C(F)(F)C(F)(F)C(F)(F)C(F)(F)C(F)(F)C(F)(F)F
active: [4] 8.2 µM and 1.69 µM | [14] 800 nM and 1.94 µM
inactive: [1] | [2] | [3] | [6] | [8] | [9] | [10] | [11] | [12] | [13] | [15] | [16] | [17] | [18] | [19]

NC(=O)C(F)(F)C(F)(F)C(F)(F)C(F)(F)C(N)=O
inactive: [1] | [2] | [3] | [4] | [5] | [6] | [7] | [8] | [9] | [10] | [11] | [12] | [13] | [14] | [15] | [16] | [17] | [18] | [19]

O=C(c1ccccc1)c1ccc(O)cc1O
active: [2] 13.6 µM
inactive: [1] | [3] | [4] | [5] | [6] | [8] | [9] | [10] | [11] | [12] | [13] | [14] | [15] | [16] | [17] | [18] | [19]

OC(O)C(F)(F)C(F)(F)F
inactive: [1] | [2] | [3] | [4] | [5] | [6] | [7] | [8] | [9] | [10] | [11] | [12] | [13] | [14] | [15] | [16] | [17] | [18] | [19]

Cc1ccc(S(=O)(=O)C(I)I)cc1
inactive: [1]
active: [2] 1.97 µM | [3] 2.92 µM | [4] 2.46 µM | [5] 6.27 µM | [6] 3.79 µM | [8] 0.208 µM | [9] 2.36 µM | [10] 2.63 µM | [11] 1.62 µM | [12] 2.68 µM | [13] 2.22 µM | [14] 0.942 µM | [15] 2.41 µM | [16] 3.07 µM | [17] 7.09 µM | [18] 5.19 µM | [19] 2.47 µM

O=C1C=CC(=O)N1c1ccc(Cc2ccc(N3C(=O)C=CC3=O)cc2)cc1
active: [2] 3.35 µM | [3] 5.3 µM | [4] 2.94 µM | [5] 4.09 µM | [8] 0.162 µM | [9] 2 µM | [10] 1.91 µM | [11] 2.7 µM | [12] 3.48 µM | [13] 1.99 µM | [14] 1.5 µM | [15] 2.48 µM | [16] 3.64 µM | [17] 6.7 µM | [18] 1.97 µM | [19] 2.69 µM
inactive: [1] | [6]

NC(=O)C(F)(F)C(F)(F)C(F)(F)C(F)(F)C(F)(F)C(F)(F)C(F)(F)F
inactive: [1] | [2] | [3] | [4] | [6] | [8] | [9] | [10] | [11] | [12] | [13] | [14] | [15] | [16] | [17] | [18] | [19]

O=C(O)CCC(F)(F)C(F)(F)C(F)(F)F
inactive: [1] | [2] | [3] | [4] | [5] | [6] | [8] | [9] | [10] | [11] | [12] | [13] | [14] | [15] | [16] | [17] | [18] | [19]

CCOC(C=C(C)CCC=C(C)C)OCC
inactive: [1] | [6] | [7] | [16]
active: [2] 28.6 µM | [3] 31.4 µM | [4] 25.7 µM | [5] 29 µM | [8] 32.2 µM | [9] 32.8 µM | [10] 33.2 µM | [11] 20 µM | [12] 27.3 µM | [13] 32.4 µM | [14] 20 µM | [15] 20 µM | [17] 34.5 µM | [18] 34.8 µM | [19] 26 µM

COC(F)(C(F)F)C(F)(F)F (stereo unspecified)
inactive: [1] | [2] | [3] | [4] | [6] | [8] | [9] | [10] | [11] | [12] | [13] | [14] | [15] | [16] | [17] | [18] | [19]

OCC(O)CC(F)(F)C(F)(F)C(F)(F)C(F)(F)F (stereo unspecified)
inactive: [1] | [2] | [3] | [4] | [5] | [6] | [7] | [8] | [9] | [10] | [11] | [12] | [13] | [14] | [15] | [16] | [17] | [18] | [19]
